Results on 12 compounds are retold here after PubChem BioAssay (NCATS).

Inconclusive results are not listed. A number with no mark means an inactive call. The source made the active and inactive calls. Calls come from the whole dose curve.
Potency is the fitted concentration of half-maximal effect.

Cytochrome P450 1A2 (Homo sapiens), sequence (P05177 whole entry, looked up): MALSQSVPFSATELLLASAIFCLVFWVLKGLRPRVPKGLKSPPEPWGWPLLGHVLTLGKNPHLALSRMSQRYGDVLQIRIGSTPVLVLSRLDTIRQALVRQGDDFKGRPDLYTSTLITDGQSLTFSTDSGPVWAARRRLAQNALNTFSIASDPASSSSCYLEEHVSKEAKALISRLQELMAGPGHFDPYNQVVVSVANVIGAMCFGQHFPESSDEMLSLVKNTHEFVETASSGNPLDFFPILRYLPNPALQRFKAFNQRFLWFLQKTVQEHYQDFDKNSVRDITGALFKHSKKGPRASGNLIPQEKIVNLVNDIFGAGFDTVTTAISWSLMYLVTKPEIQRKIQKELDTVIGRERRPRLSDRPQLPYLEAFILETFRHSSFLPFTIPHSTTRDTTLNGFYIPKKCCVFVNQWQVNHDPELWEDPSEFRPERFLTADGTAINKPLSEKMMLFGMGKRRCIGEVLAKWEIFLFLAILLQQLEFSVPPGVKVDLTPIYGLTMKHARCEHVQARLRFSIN

This experiment has as its target Cytochrome P450 1A2 (Homo sapiens) (UniProt P05177). As to the kind of experiment: p450-cyp1a2 (AID 410).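 For activity change, negative = inhibition: -100% = full effect of reference inhibitor.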 The note with it: recombinant CYP1A2, luciferin-ME demethylation, luminescence; series mostly up to 25.6 µM; activity change, negative = inhibition: at the top concentration. The essentials: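 Read-out is luminescence from luciferin produced by CYP1A2 demethylation of Luciferin-ME (100uM, at Km). Detection reagent stopped the 60 min NADPH-dependent reaction; signals were normalized to 57 uM furafylline.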
Consider `FC(F)(F)c1ccccc1-c1ccc2ncnc(NC3CCNCC3)c2c1`, for which the Potency was 20 µM (active).

`Cc1cc2ccc(=O)oc2cc1OC[C@@H](O)C(C)(C)O`: the Potency was 39.8 µM (active). The same measure, in the same setting: then `C1CCC(C(C[C@@H]2CCCCN2)C2CCCCC2)CC1`, with 6.31 µM (active); and `COc1cccc(-c2nc(NCCc3c[nH]c4ccc(OC)cc34)c3ccccc3n2)c1`, with 1.58 µM (active); and `C[C@@H](Cc1cccc(C(F)(F)F)c1)NCCOC(=O)c1ccccc1`, with 0.794 µM (active). Same read-out and setting: with `C=Cc1c(C)c2cc3nc(cc4[nH]c(cc5nc(cc1[nH]2)C(C)=C5CCC(=O)O)c(CCC(=O)OC)c4C)[C@@]1(C)C3=CC=C(C(=O)OC)[C@H]1C(=O)OC` (tested in a mixture with another compound) the figure was 3.98 µM (active); with `O=C(OC[C@@H](O)CO)c1ccccc1Nc1ccnc2cc(Cl)ccc12`, 5.01 µM (active).

For `C=C(C)[C@H]1CC[C@]2(C(=O)O)CC[C@]3(C)[C@@H](CC[C@H]4[C@@]5(C)CC[C@@H](O)C(C)(C)[C@@H]5CC[C@@]43C)[C@H]12`, the “activity change, negative = inhibition” value was 10.2%. The same measure, in the same setting: with `Nc1ncnc2c1ncn2[C@@H]1O[C@H](COP(=O)(O)O)[C@@H](O)[C@@H]1O` the figure was -8.9%.

For `CO[C@]1(NC(=O)[C@H](C(=O)O)c2ccc(O)cc2)C(=O)N2C(C(=O)O)=C(CSc3nnnn3C)CO[C@H]21`, the “activity change, negative = inhibition” value was -1.4%. `CCN(CC)CCOC(=O)[C@@H](c1ccccc1)C1CCCCC1`: the Potency was 1.26 µM (active). Take `O[C@@](CCN1CCCCC1)(c1ccccc1)[C@@H]1C[C@H]2C=C[C@@H]1C2`: the “activity change, negative = inhibition” value was -9.3%.
